esBAF inh: SWI/SNF esBAF complex inhibition. mouse ES cells, Bmi1-luciferase knock-in reporter, 24 h; 100% = twice the neutral-well signal. reporter increase, % at 12.5 µM. 2% of 350,000 active. AID 602393; in the data active = activation above about 40%; inconclusive = no clear call, values can overlap the other calls;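 also: a rise in the Bmi1 reporter signal indicates esBAF inhibition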
MITF TRPM1 HTS: activators of MITF-driven TRPM1 promoter activity in SK-MEL-5 cells; SK-MEL-5 TRPM1-promoter luciferase, 24 h; % of positive control, neutral wells = 0; activation, % at 12.5 µM; 0.75% of 300,000 active; AID 588334;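 active = mean activation of at least 80% with every replicate also reaching 80%; inconclusive = mean reaches 80% but some replicate falls short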
Wnt bcat act: Wnt/beta-catenin pathway activation. activation, % at 9.35 µM. Wnt/beta-catenin reporter cell assay, activator, plate reader. 1.2% of 300,000 active; in the data active = activation above about 30%, passing the limit was not always enough; inconclusive = no clear call, values can overlap the other calls
FXN GAA850 act: frataxin GAA850 promoter activation | HEK293 lucGAA850 FXN promoter luciferase reporter, 24 h; percent of 10 µM SAHA response | AID 540364 | 0.56% of 360,000 active | activation, % at 6 µM;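 active = activation above the average of all compounds screened plus 3 SD, cutoff fixed separately per campaign, cut at about 7.5% in these data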
Ring1 derepress: confirmation of esBAF inhibitors: Ring1 de-repression in mouse ESCs. shares compounds with esBAF inh. mouse ESC E14, Ring1 mRNA RT-qPCR fold change. fold change at 33 µM. 550 tested, under 10 active. AID 743176;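 active = Ring1 gene expression raised more than 2-fold over untreated cells in both replicates at either tested dose; inconclusive = only one replicate above 2-fold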;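 also: Ring1 transcript normalised to actin housekeeping signal by TaqMan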
esBAF Fgf4 qPCR: esBAF inhibition confirmed by Fgf4 repression | 4% of 550 active | mouse ESC E14, Fgf4 mRNA qPCR fold change; hits give low values | shares compounds with esBAF inh | Fgf4 expression fold change at 33 µM;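 active = Fgf4 expression under 0.8 fold of control in both repeat measurements at one or both tested doses; inconclusive = under 0.8 fold in just a single repeat measurement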;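 also: Fgf4 transcript normalised to actin in duplex TaqMan qPCR; cells exposed to compound for 24 h before lysis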
esBAF Bmi1 qPCR: confirmation of esBAF inhibitors: Bmi1 de-repression in mouse ESCs; 550 tested, under 10 active; shares compounds with esBAF inh; fold change at 33 µM; AID 743180; mouse ESE14 ES cells, Bmi1 mRNA qPCR fold; hits give high values;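 active = Bmi1 expression fold change above 6 at either tested concentration, seen in replicate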;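 also: higher fold means more Bmi1 de-repression and stronger esBAF inhibition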
A549 cytotox: A549 cell cytotoxicity; shares compounds with esBAF inh; plate reader; cell viability change % (negative = cytotoxic), % at 25 µM, hits read low; 550 tested, under 10 active; AID 743188; call rule not given here
HepG2 cytotox SP: HepG2 cell cytotoxicity at single point; shares compounds with esBAF inh; plate reader; hits give low values; activity change, negative = inhibition, % at 25 µM; 4% of 550 active; AID 743189; in the data active = activity change below about -50%
HEK293 tox SP: cytotoxicity in HEK293 cells; AID 743190; activity change, negative = inhibition, % at 25 µM, hits read low; plate reader; shares compounds with esBAF inh; 3% of 550 active; in the data active = activity change below about -38%, passing the limit was not always enough
A number is an active result; i = inactive; ? = inconclusive; nt = no result given. Most compounds without a hit are left out; they make up all but 2.8% or so of the library.

SMILES | esBAF inh | MITF TRPM1 HTS | Wnt bcat act | FXN GAA850 act | Ring1 derepress | esBAF Fgf4 qPCR | esBAF Bmi1 qPCR | A549 cytotox | HepG2 cytotox SP | HEK293 tox SP
Nc1cccc2c1C(=O)N(C(=O)/C=C/c1cccc(Br)c1)C2=O | i | i | i | i | nt | nt | nt | nt | nt | nt
CCC(C)c1ccc(NC(=O)C2CC2)cc1 (configuration not stated) | 74 | i | i | i | i | i | i | i | i | i
CS(=O)(=O)c1ccccc1C(=O)Nc1ccc(-c2nc3ccccc3o2)cc1 | 66.7 | i | i | i | i | i | i | i | i | i
Cc1ccc(C)c(N2CCN(C(=O)CCc3nc(-c4cccc(Cl)c4)no3)CC2)c1 | 89.9 | i | i | i | i | i | i | i | i | i
CO[C@@H]1CN(C)C(=O)c2ccc(NC(=O)C3CC3)cc2OC[C@H](C)N(CCc2ccccc2)C[C@@H]1C | i | nt | nt | nt | nt | nt | nt | nt | nt | nt
COc1cc(/C=N/NC(=S)NC2CC3CCC2C3)ccc1O (configuration not stated) | i | i | i | i | nt | nt | nt | nt | nt | nt
CCCC1CCC(c2nc(-c3cccnc3)no2)CC1 (configuration not stated) | 60 | i | nt | i | i | ? | i | i | i | i
CN(C)C(=O)C[C@@H]1CC[C@H]2[C@@H](COc3ccc(NC(=O)C4CCOCC4)cc3C(=O)N2C)O1 | i | nt | nt | nt | nt | nt | nt | nt | nt | nt
C[C@H](CO)N1C[C@H](C)[C@H](CN(C)C(=O)CC2CC2)Oc2ncc(C#CC3(O)CCCC3)cc2C1=O | i | nt | nt | nt | nt | nt | nt | nt | nt | nt
CC(=O)N(C)c1nc(-c2ccc(Cl)cc2)cs1 | 74 | i | nt | i | i | i | i | i | i | i
C[C@H](CO)N1C[C@H](C)[C@H](CN(C)CC2CC2)OCCCC[C@H](C)Oc2ccc(NC(=O)Nc3ccccc3)cc2C1=O | i | nt | nt | nt | nt | nt | nt | nt | nt | nt
Cc1nc(-c2ccccc2)nc(Cl)c1Cl | i | i | i | i | nt | nt | nt | nt | nt | nt
CCC(=O)c1ccc(N2CCC(C)CC2)c(F)c1 | 71 | i | i | i | i | i | i | i | i | i
CCCN(C)C[C@H]1Oc2cc(-c3cccc(F)c3)ccc2S(=O)(=O)N([C@H](C)CO)C[C@H]1C | i | nt | nt | nt | nt | nt | nt | nt | nt | nt
O=C1CCCc2cc3c(ccc4ccccc43)cc21 | 75 | i | i | i | i | i | i | i | i | i
CC(=O)N(C)C[C@@H]1Oc2cc(-c3ccc(F)cc3)ccc2S(=O)(=O)N([C@@H](C)CO)C[C@H]1C | i | nt | nt | nt | nt | nt | nt | nt | nt | nt
CCN1C(=O)[C@H]2[C@@H](c3ccc(C)cc3)N3C(=O)N(c4cccc(F)c4)C(=O)[C@@]3(C)[C@H]2C1=O | i | i | i | i | nt | nt | nt | nt | nt | nt
C[C@H](CO)N1C[C@H](C)[C@H](CN(C)C)Oc2ncc(-c3ccc(F)cc3)cc2C1=O | i | nt | nt | nt | nt | nt | nt | nt | nt | nt
CC(C)NC(=O)N(C)C[C@@H]1Oc2c(NC(=O)c3ccncc3)cccc2C(=O)N([C@@H](C)CO)C[C@@H]1C | i | nt | nt | nt | nt | nt | nt | nt | nt | nt
Nc1ccccc1C(=O)N1O[C@@H]2C=C[C@H]1C2 | i | i | i | i | nt | nt | nt | nt | nt | nt
COc1ccc(C(=O)c2oc3ccccc3c2N)cc1 | i | i | nt | i | nt | nt | nt | nt | nt | nt
c1ccc(-c2csc(Nc3cccnc3)n2)nc1 | 61.1 | i | nt | i | i | i | i | i | i | i
CSc1nnc(NC(=O)c2ccco2)s1 | i | i | i | i | nt | nt | nt | nt | nt | nt
C[C@@H]1CN([C@H](C)CO)C(=O)c2ccccc2-c2ccccc2CO[C@@H]1CN(C)S(=O)(=O)c1ccccc1F | i | nt | nt | nt | nt | nt | nt | nt | nt | nt
COC(=O)c1c(-c2ccc(SC)cc2)sc2ccc(OC)cc12 | 98.6 | i | 57.8 | i | i | i | i | i | i | i
SMILES | esBAF inh | MITF TRPM1 HTS | Wnt bcat act | FXN GAA850 act | Ring1 derepress | esBAF Fgf4 qPCR | esBAF Bmi1 qPCR | A549 cytotox | HepG2 cytotox SP | HEK293 tox SP
C/C(=N\NC(=O)COc1ccc(C(C)(C)C)cc1)c1ccccc1 | i | i | i | i | nt | nt | nt | nt | nt | nt
COc1ccc2nc3ccccc3[n+]([O-])c2c1 | 72 | i | i | i | i | i | i | i | i | i
C[C@H]1CN([C@@H](C)CO)C(=O)Cc2cc(NC(=O)NC3CCCCC3)ccc2O[C@H]1CN(C)Cc1ccc(C(=O)O)cc1 | i | nt | nt | nt | nt | nt | nt | nt | nt | nt
O=C(CC(=O)c1ccccc1)c1ccccc1 | 86 | i | i | i | i | i | i | i | i | i
O=C(N/N=C/c1ccccc1)c1ccc(NC(=O)c2ccc(F)cc2)cc1 | 57.9 | i | i | i | i | i | i | i | i | i
COc1ccc(C(=O)/C=C/Nc2cc(C)ccn2)cc1 | nt | nt | i | i | nt | nt | nt | nt | nt | nt
O=C(c1ccncc1)N1N=C(c2ccc(Cl)cc2)CC1c1ccccc1O (configuration not stated) | 80 | i | i | i | i | i | i | i | i | i
COc1ccccc1CN1[C@H](CO)[C@@H]2c3ccccc3N(C(=O)C3CCCC3)C[C@@H]21 | i | nt | nt | nt | nt | nt | nt | nt | nt | nt
COC(=O)c1sc(Nc2ccccc2)nc1C | 65 | i | i | 9.9 | i | i | i | i | i | i
Cn1cnc(S(=O)(=O)N2C[C@H](O)COC[C@H]3O[C@H](CC(=O)NCc4cc(F)cc(F)c4)CC[C@@H]32)c1 | i | nt | nt | nt | nt | nt | nt | nt | nt | nt
Cc1ccc(C)c(N2CCN(C(=O)CCc3nc(-c4ccccc4C(F)(F)F)no3)CC2)c1 | 72.7 | i | 34.1 | i | i | i | i | i | i | i
Cc1cccc(C)c1OCc1cc(C(=O)N2CCC(C3CCCCC3)C2)no1 (configuration not stated) | 56 | i | i | i | i | i | i | i | i | i
CCOc1ccc2nc(NC(=O)/C=C/c3ccc4c(c3)OCO4)sc2c1 | nt | i | i | i | nt | nt | nt | nt | nt | nt
C[C@@H]1CN([C@H](C)CO)C(=O)c2cc(-c3ccccc3F)cnc2O[C@@H]1CN(C)Cc1ccccc1 | i | nt | nt | nt | nt | nt | nt | nt | nt | nt
CN(C)c1ccc(CNc2nc3cc(-c4ccc(F)cc4)sc3c(=O)n2C)cc1 | 77 | nt | i | i | i | i | i | i | i | i
CO[C@H]1CN(C)C(=O)c2cc(NC(=O)Cc3ccccc3)ccc2OC[C@@H](C)N(C(C)=O)C[C@H]1C | i | nt | nt | nt | nt | nt | nt | nt | nt | nt
O=C(NC1CCCCC1)N1CCc2ccccc2C1 | 67 | i | i | i | i | i | i | i | i | i
COc1cn(-c2ccccc2)nc1C(=O)Nc1ccc(C)cc1 | ? | i | i | i | nt | nt | nt | nt | nt | nt
Clc1ccc(-c2nnc(-c3cccc4ccccc34)o2)cc1 | 71 | i | 39 | i | i | i | i | i | i | i
CC(=O)c1ccc(NC(=O)c2cc(C)nc3ccccc23)cc1 | 62.0 | i | i | i | i | i | i | i | i | i
Cc1ccc(C(=O)N2CCc3ccccc32)cc1C | 52 | nt | i | i | i | i | i | i | i | i
C[C@@H]1CCCCO[C@@H](CN(C)Cc2ccc(C(=O)O)cc2)[C@H](C)CN([C@@H](C)CO)C(=O)c2cc(NS(=O)(=O)c3ccc(F)cc3)ccc2O1 | i | nt | nt | nt | nt | nt | nt | nt | nt | nt
Cc1ccc(NC(=O)Nc2ccc(F)c(Cl)c2)cc1 | 64 | i | 47 | i | i | i | i | i | i | i
O=C(Oc1cccc(Nc2ncnc3ccccc23)c1)c1ccccc1Cl | nt | i | i | i | nt | nt | nt | nt | nt | nt
